For assay [1], the system named is Plasmodium falciparum Sir2 (PF13_0152, Sir2A). Description: Plasmodium falciparum Sir2A binding compounds – biochemical, small-molecule microarray, 635 nm fluorescence, primary screen (AID 1098).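 Also: score merges spot fluorescence intensity with its signal-to-noise ratio.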 To be noted: fluorescence 635 nm, higher = more signal.
A short description of assay [2]: probe aDKK1 binding to arrayed compounds – biochemical, biotinylated probe, 635/667 nm fluorescence, primary screen (AID 1099).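 Also: score merges 667nm spot fluorescence with signal to noise across triplicate slides.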 To be noted: small-molecule microarray, higher = more signal.
Assay [3] can be described thus: probe aCHRDL2 binding to arrayed compounds – biochemical, biotinylated probe, 635/667 nm fluorescence, primary screen (AID 1100). Particulars: small-molecule microarray, higher = more signal.
Assay [4] can be described thus: change in splice reporter luminescence, either direction, cell-based, HEK293, spliceosome inhibition project, primary screen (AID 1101).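 Also: HEK293 cells carrying a splicing-competent luciferase reporter gene; test concentration not given here.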 Particulars: HEK293 splicing luciferase reporter, 24 h, higher = more signal, called active from +8 up or from −8 down. Background: Reporter assays use an easily measured gene product as a stand-in for the process of interest.
For assay [5], the target named is Fibroblast growth factor 10 (Homo sapiens) (UniProt O15520). Description: compounds binding fibroblast growth factor 10 – biochemical, small-molecule microarray, 635 nm fluorescence, primary screen (AID 1102). Particulars: FGF10 binding, fluorescence 635 nm, higher = more signal.
Assay [6] deals with glycogen synthase kinase-3 (GSK3A per assay name; protocol says GSK3B). In words: compounds binding glycogen synthase kinase-3 – biochemical, small-molecule microarray, 635 nm fluorescence, GSK3A, primary screen (AID 1103). Also: the record names both GSK3A and GSK3B. To be noted: fluorescence 635 nm, higher = more signal.
Assay [7] has as its target Epidermal growth factor receptor (Homo sapiens) (UniProt P00533). In words: compounds binding epidermal growth factor receptor – biochemical, small-molecule microarray, 635 nm fluorescence, primary screen (AID 1104).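 Also: score merges 667 nm emission intensity with spot signal to noise over triplicate slides.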 Particulars: EGFR binding, higher = more signal.
In assay [8] the target is Follistatin-related protein 3 (Homo sapiens) (UniProt O95633). Description: compounds binding follistatin-related protein 3 – biochemical, small-molecule microarray, 635 nm fluorescence, primary screen (AID 1105).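 Also: score merges emission near 667 nm and signal to noise per printed spot across three slides.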 Particulars: FSTL3 binding, higher = more signal.
In assay [9] the target is Dickkopf-related protein 1 (Homo sapiens) (UniProt O94907). In words: small molecules binding DKK1 protein – biochemical, small-molecule microarray, 635 nm fluorescence scan, primary screen (AID 1106).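 Also: score merges emission near 667 nm with signal to noise over three replicate slides.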 To be noted: higher = more signal.
Assay [10] has as its system Inhibin beta A chain (activin A). In words: small molecules binding activin A – biochemical, small-molecule microarray, 635 nm fluorescence scan, primary screen (AID 1107).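 Also: mouse activin A protein probed at 4.33 µg/mL on printed slides; score merges bound-protein fluorescence near 667 nm with spot signal-to-noise.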 To be noted: INHBA, higher = more signal.
In assay [11] the test system is Human papillomavirus type 1a protein E7 (residues 44-93). In words: small molecules binding HPV E7 44-93 – biochemical, small-molecule microarray, residues 44-93, 635 nm fluorescence, primary screen (AID 1108).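 Also: E7 fragment applied at 1 µg/mL in TBST for 1 h at 4 C; score combines spot fluorescence with its signal to noise ratio.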 Particulars: fluorescence 635 nm, higher = more signal.
Assay [12] is described as follows: hepatitis C replication reporter changes, two-sided – Huh7 cells, luciferase reporter, HCV replication inhibitor project, primary screen (AID 1109).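 Also: huh7 hepatoma cells harbouring a luciferase neomycin HCV replicon reporter; luciferase luminescence as measure of HCV replicon replication; test concentration not given here.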 To be noted: Huh7 HCV replicon luciferase reporter, 48 h; higher = more signal.
Assay [13] addresses Left-right determination factor 2 (Homo sapiens) (UniProt O00292). Description: small molecules binding LEFTY2 protein – biochemical, small-molecule microarray, 635 nm fluorescence scan, primary screen (AID 1110). Particulars: higher = more signal.
The target in assay [14] is Calmodulin-1 (Homo sapiens) (UniProt P0DP23). Description: small molecules binding calmodulin-1 with EGTA – biochemical, small-molecule microarray, Cy5-labelled CALM1, profiling panel (AID 1111).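 Also: labelled calmodulin applied in Tris saline Tween buffer holding calcium plus EGTA and DTT.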 Particulars: Cy5-CALM1 binding fluorescence, higher = more signal.
The target is the same in assay [15]. Description: small molecules binding Ca-loaded calmodulin-1 – biochemical, small-molecule microarray, Cy5-labelled CALM1, plus calcium, artefact control for SMM control-protein annotation, profiling panel (AID 1112).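 Also: score merges spot fluorescence with signal to noise from triplicate slides.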 Particulars: Cy5-CALM1 binding fluorescence, higher = more signal.
Assay [16] is described as follows: probe aWnt5a binding to arrayed compounds – biochemical, biotinylated probe, 635/667 nm fluorescence, primary screen (AID 1113).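 Also: score merges 667 nm fluorescence intensity with signal-to-noise per printed feature.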 Particulars: small-molecule microarray, higher = more signal.
Assay [17] in a line: probe aShh binding to arrayed compounds – biochemical, biotinylated probe, 635/667 nm fluorescence, primary screen (AID 1114).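 Also: probe is biotin-labelled aShh protein from a stem cell growth factor screen; measures binding of labelled protein to compounds printed on the slide; score merges feature fluorescence at 667 nm with signal-to-noise.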 Particulars: small-molecule microarray, higher = more signal.
Assay [18] in a line: probe aNog binding to arrayed compounds – biochemical, biotinylated probe, 635/667 nm fluorescence, primary screen (AID 1115).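 Also: probe is biotinylated aNog protein used at 0.15 µg/mL for 1 h at 4 C; z-score combines 667 nm fluorescence of each spot with its signal to noise.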 To be noted: small-molecule microarray, higher = more signal.
The target in assay [19] is Torsin-1A-interacting protein 1 (Homo sapiens) (UniProt Q5JTV8). In words: compound microarray binding of lysate hLAP1 – cell lysate, small-molecule microarray, COS7 lysate, 635/667 nm fluorescence, primary screen (AID 1116). To be noted: 635 nm fluorescence, higher = more signal.
Assay [20] concerns the target Alpha-bungarotoxin (Bungarus multicinctus) (UniProt P60615). Description: compounds binding labelled alpha-BTX control protein – biochemical, small-molecule microarray, Alexa647 label, 635/667 nm fluorescence, artefact control for SMM control protein annotation, profiling panel (AID 1117). Particulars: alpha-BTX-A647 binding fluorescence, higher = more signal.

The structures appear in SMILES notation. The source made the active and inactive calls.

Sequence of Fibroblast growth factor 10 (Homo sapiens) (O15520 whole entry, looked up): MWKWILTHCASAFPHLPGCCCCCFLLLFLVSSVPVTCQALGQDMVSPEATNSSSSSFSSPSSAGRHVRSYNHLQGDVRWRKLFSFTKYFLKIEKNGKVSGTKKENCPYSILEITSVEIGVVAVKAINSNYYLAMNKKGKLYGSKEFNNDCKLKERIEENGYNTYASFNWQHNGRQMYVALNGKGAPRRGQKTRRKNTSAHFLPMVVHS
Sequence of Alpha-bungarotoxin (Bungarus multicinctus) (P60615 whole entry, looked up): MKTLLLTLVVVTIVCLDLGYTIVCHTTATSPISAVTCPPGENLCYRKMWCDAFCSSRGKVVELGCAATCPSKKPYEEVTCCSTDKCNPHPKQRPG
Sequence of Dickkopf-related protein 1 (Homo sapiens) (O94907 whole entry, looked up): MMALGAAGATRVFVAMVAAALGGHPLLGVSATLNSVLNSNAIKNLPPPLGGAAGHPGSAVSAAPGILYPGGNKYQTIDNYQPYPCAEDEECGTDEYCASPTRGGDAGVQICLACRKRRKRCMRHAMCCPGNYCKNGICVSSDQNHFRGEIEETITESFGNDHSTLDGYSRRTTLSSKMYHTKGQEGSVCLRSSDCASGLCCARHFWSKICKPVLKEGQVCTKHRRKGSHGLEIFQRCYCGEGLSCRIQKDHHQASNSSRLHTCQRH
Sequence of Torsin-1A-interacting protein 1 (Homo sapiens) (Q5JTV8 whole entry, looked up): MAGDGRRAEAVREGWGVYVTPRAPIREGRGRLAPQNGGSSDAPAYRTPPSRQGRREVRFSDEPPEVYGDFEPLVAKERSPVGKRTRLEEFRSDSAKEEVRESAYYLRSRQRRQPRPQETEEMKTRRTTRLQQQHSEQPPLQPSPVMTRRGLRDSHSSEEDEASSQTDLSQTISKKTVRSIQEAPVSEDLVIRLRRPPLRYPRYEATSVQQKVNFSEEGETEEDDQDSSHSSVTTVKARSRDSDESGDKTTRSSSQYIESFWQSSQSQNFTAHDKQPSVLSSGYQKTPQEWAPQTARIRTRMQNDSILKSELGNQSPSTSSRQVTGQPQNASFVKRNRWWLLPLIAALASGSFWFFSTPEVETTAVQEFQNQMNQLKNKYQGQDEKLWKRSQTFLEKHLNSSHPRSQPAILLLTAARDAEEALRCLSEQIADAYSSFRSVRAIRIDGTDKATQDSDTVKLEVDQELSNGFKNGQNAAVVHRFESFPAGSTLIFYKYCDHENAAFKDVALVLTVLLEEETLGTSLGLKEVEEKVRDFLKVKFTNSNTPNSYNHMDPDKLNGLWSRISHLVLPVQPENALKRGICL
Sequence of Left-right determination factor 2 (Homo sapiens) (O00292 whole entry, looked up): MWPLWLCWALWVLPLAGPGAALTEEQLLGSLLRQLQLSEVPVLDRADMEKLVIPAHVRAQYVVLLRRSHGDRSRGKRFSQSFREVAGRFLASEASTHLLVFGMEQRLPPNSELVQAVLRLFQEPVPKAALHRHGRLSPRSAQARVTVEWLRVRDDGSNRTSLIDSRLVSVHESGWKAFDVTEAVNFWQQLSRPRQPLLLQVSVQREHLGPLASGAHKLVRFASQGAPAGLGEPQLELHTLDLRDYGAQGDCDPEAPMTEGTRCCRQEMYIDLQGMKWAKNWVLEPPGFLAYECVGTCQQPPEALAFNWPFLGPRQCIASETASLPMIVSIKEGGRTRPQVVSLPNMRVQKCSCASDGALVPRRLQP
Sequence of Epidermal growth factor receptor (Homo sapiens) (P00533 whole entry, looked up): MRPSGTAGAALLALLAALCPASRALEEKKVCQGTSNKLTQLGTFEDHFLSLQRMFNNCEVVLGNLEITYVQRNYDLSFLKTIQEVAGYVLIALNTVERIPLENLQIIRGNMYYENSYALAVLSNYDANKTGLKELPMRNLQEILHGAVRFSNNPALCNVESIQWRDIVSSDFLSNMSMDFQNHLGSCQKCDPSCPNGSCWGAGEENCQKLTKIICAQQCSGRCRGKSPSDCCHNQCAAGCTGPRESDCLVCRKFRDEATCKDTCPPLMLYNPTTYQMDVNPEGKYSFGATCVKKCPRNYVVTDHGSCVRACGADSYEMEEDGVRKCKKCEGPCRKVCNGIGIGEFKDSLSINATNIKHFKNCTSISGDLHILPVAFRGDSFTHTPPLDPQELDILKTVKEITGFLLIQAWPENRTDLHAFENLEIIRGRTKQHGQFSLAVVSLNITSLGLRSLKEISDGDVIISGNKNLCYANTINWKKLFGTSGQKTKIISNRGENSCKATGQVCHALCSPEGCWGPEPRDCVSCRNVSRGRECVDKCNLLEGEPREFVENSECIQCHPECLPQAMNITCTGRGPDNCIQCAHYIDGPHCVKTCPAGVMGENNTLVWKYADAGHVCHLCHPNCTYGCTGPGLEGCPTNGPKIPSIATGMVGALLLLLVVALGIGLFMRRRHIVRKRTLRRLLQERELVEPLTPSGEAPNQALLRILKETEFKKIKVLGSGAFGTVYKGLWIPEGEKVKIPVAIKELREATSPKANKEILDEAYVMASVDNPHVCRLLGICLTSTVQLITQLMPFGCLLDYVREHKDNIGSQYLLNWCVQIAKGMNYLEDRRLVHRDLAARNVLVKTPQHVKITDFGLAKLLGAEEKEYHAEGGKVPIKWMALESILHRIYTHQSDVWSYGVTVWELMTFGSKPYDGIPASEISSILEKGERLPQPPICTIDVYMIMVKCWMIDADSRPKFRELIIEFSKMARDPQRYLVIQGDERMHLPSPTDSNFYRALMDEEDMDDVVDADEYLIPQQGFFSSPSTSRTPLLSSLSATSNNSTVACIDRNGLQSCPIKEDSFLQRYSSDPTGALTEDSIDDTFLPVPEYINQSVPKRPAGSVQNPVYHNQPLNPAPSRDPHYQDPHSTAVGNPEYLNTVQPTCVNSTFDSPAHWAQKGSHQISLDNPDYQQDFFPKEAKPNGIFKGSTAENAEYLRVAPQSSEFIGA
Sequence of Follistatin-related protein 3 (Homo sapiens) (O95633 whole entry, looked up): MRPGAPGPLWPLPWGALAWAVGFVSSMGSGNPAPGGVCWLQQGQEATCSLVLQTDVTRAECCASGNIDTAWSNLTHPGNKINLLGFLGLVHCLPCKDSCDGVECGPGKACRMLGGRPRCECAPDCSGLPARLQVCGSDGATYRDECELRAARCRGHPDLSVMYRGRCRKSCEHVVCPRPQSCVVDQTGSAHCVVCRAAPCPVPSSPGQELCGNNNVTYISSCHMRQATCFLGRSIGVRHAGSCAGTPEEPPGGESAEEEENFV

Consider `C=CCOC(=O)[C@H]1[C@@H]2C(=O)O[C@@H](c3ccccc3)[C@@H](c3ccccc3)N2[C@@H](c2ccc(OCCOC(=O)[C@H]3C[C@H]4C(=O)N5CCC[C@H]5C(=O)N4[C@H]3c3cccc(OCCO)c3)cc2)[C@]12C(=O)Nc1ccccc12`, for which the composite z-score was 1.52 in assay [1]; -0.125 in assay [2]; 0.297 in assay [3]; 0.795 in [5]; 1.31 in assay [6]; 0.649 in [7]. In addition, the composite z-score is 0.978 in [8]; 0.732 in assay [9]; 0.186 in [10]; 1.05 in assay [11]; 0.427 in [13]; 0.384 in assay [14]. The composite z-score is 0.0829 in assay [15]; -0.0607 in assay [16]; 0.263 in [17]; 0.228 in assay [18]; 0.925 in assay [19]; 1.64 in assay [20]. The z-score is -0.676 (inactive) in assay [4] and -1.01 in assay [12].

Regarding `Cc1ccc(S[C@]2(C(=O)NCC(C)C)CC(=O)N(C(C)C)[C@@H]2c2ccc(CO)cc2)cc1`, the composite z-score in [1] is 0.0739; in assay [2] it was 0.457; in assay [3] it was 0.696; in [5], -0.475; in assay [6], -0.771; in assay [7], -0.33. Further, the composite z-score in assay [8] is -0.196; in [9] it was -0.574; in [10] it was 0.727; in assay [11], -0.962; in assay [13] it was -0.594; in assay [14], -0.886. Further, the composite z-score was 0.134 in [15]; -0.124 in assay [16]; -0.137 in [17]; -0.163 in [18]; 0.623 in assay [19]; -1.11 in assay [20]. The z-score in assay [4] is -0.982 (inactive); in [12] it was -0.725.

On to `CCCCC(=C=CC[C@H](O)c1cccc(OCCO)c1)CCO`, for which the composite z-score in [1] was 0.674; in assay [2], -0.0104; in assay [3], 0.287; in [5], 0.0392; in assay [6], -0.558; in assay [7], -0.932. The composite z-score in [8] was -0.764; in assay [9], -0.263; in [10] it was 1.07; in assay [11], -0.397; in assay [13] it was -0.497; in assay [14], -0.357. Besides, the composite z-score was -0.0182 in [15]; -0.0462 in assay [16]; 0.0639 in assay [17]; 0.0511 in assay [18]; 0.338 in [19]; 0.629 in assay [20]. The z-score in assay [4] was -0.261 (inactive); in [12], -1.21.

As for `CC(C)C[C@@H]1NC(=O)[C@@]23C(=O)N[C@@H](Cc4ccccc4)C2[C@H](C)[C@@]2(C)O[C@H]2C3/C=C/C/C=C\CNC(=O)[C@H](Cc2ccccc2)NC1=O` (stereo not given in full), the composite z-score in assay [1] was 0.608; in assay [2] it was -0.117; in [3], -0.417; in assay [5], 0.286; in [6], 0.151; in assay [7] it was 0.137. Besides, the composite z-score in assay [8] is 0.315; in assay [9], 0.335; in assay [10], 1.49; in assay [11], -1.3; in [13], 0.534; in [14] it was -0.388. The composite z-score in [15] was -0.485; in assay [16] it was -0.152; in assay [17], -0.2; in assay [18], -0.194; in assay [19], 0.569; in [20], 0.792. For the same molecule, the z-score in assay [4] was -0.639 (inactive); in [12] it was -2.08.

Consider `CO[C@H]1O[C@H](CO)[C@@H](OC(=O)Nc2ccccc2)[C@H](OC(=O)Nc2ccccc2-c2ccccc2)[C@@H]1OC(=O)Nc1ccccc1-c1ccccc1`, for which the composite z-score in assay [1] was 1.36; in assay [2] it was 0.318; in [3] it was 0.464; in assay [5] it was 1.19; in assay [6], 1.32; in assay [7] it was 0.561. Besides, the composite z-score in [8] turned out to be 1.16; in [9], 0.621; in assay [10] it was 0.522; in [11], 0.781; in assay [13], 0.986; in assay [14], 1.95. For the same molecule, the composite z-score amounted to 0.357 in [15]; 0.131 in assay [16]; 1.85 in [17]; 1.59 in assay [18]; 1.1 in [19]; 2.77 in assay [20]. For the same molecule, the z-score in assay [4] was -1.05 (inactive); in assay [12], -3.09.

As to `COc1ccc([Si](C)(C)[C@@H]2[C@@H](CC(=O)N3CCC[C@H]3CO)O[C@]3(C(=O)N(Cc4ccc(I)cc4)c4ccccc43)[C@H]2C)cc1`, the composite z-score is 0.648 in [1]; -0.0319 in [2]; 0.0052 in [3]; 0.637 in [5]; 1.29 in assay [6]; 0.743 in assay [7]. Besides, the composite z-score in [8] was 1.23; in assay [9] it was 1.13; in assay [10], 0.752; in assay [11], 0.152; in [13] it was 0.46; in assay [14], 1.51. Further, the composite z-score in assay [15] is 1.15; in [16], -0.165; in [17], 0.0611; in assay [18], 0.201; in assay [19] it was 0.252; in [20] it was 1.31. Further, the z-score in assay [4] was -1.62 (inactive); in assay [12], -2.22.

These data come from PubChem BioAssay.
